Source: publication PMC10954555

What was measured:
[1] = target: SAGA-associated factor 29 (UniProt Q96ES7); assay: cross-link between two proteins; cross-linking mass spectrometry; other
[2] = target: Transcription initiation factor TFIID subunit 9 (UniProt Q16594); assay: as above
[3] = target: Transcription initiation factor TFIID subunit 9B (UniProt Q9HBM6); assay: as above
[4] = target: Transcription initiation factor TFIID subunit 12 (UniProt Q16514); assay: as above
[5] = target: Transcription initiation factor TFIID subunit 3 (UniProt Q5VWG9); assay: as above
[6] = target: Paired amphipathic helix protein Sin3a (UniProt Q96ST3); assay: as above
THO complex subunit 2 = THO complex subunit 2 (UniProt Q8NI27); assay: other; cross-linking mass spectrometry; other
THO complex subunit 1 = THO complex subunit 1 (UniProt Q96FV9); assay: cross-link between two proteins; cross-linking mass spectrometry; other
Pinin = Pinin (UniProt Q9H307); assay: as above
[7] = target: Probable ATP-dependent RNA helicase DDX23 (UniProt Q9BUQ8); assay: as above
Sequence of Probable ATP-dependent RNA helicase DDX23 (Q9BUQ8 whole entry): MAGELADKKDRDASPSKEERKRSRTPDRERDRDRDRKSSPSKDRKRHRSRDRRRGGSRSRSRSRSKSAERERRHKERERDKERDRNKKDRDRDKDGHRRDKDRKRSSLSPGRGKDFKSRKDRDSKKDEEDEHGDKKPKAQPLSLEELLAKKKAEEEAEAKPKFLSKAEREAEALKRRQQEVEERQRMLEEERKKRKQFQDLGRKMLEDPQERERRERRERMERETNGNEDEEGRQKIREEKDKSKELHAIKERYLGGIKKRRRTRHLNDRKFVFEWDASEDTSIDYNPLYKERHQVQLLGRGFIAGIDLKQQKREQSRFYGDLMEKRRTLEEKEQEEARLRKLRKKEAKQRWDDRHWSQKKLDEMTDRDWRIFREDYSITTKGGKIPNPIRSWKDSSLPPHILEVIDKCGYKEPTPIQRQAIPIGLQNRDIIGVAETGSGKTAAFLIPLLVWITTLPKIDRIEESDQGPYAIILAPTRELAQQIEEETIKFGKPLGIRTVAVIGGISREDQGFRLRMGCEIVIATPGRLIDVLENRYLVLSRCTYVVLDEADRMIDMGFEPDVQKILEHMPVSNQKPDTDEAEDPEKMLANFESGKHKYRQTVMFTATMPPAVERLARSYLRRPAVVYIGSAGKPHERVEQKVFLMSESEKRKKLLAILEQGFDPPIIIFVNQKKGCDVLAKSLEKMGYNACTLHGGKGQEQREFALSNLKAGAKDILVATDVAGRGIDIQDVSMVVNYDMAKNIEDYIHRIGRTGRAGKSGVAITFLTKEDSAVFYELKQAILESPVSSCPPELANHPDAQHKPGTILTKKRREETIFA

[8] = target: Pre-mRNA-processing factor 19 (UniProt Q9UMS4); assay: as above
Sequence of Pre-mRNA-processing factor 19 (Q9UMS4 whole entry): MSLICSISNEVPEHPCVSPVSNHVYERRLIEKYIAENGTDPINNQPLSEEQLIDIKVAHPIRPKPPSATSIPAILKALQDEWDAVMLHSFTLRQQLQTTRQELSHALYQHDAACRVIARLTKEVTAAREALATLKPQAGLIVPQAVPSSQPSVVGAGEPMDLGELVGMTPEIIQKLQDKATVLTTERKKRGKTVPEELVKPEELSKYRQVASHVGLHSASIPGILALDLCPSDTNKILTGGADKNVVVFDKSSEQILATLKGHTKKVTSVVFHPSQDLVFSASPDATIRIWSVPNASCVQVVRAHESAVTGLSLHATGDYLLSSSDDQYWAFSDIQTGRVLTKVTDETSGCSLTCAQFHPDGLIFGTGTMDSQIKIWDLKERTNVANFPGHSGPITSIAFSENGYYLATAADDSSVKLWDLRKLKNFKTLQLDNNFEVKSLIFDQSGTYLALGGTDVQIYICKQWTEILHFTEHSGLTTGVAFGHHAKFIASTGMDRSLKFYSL

[9] = target: Sin3 histone deacetylase corepressor complex component SDS3 (UniProt Q9H7L9); assay: as above
[10] = target: DNA topoisomerase 3-alpha (UniProt Q13472); assay: as above
Sequence of DNA topoisomerase 3-alpha (Q13472 whole entry): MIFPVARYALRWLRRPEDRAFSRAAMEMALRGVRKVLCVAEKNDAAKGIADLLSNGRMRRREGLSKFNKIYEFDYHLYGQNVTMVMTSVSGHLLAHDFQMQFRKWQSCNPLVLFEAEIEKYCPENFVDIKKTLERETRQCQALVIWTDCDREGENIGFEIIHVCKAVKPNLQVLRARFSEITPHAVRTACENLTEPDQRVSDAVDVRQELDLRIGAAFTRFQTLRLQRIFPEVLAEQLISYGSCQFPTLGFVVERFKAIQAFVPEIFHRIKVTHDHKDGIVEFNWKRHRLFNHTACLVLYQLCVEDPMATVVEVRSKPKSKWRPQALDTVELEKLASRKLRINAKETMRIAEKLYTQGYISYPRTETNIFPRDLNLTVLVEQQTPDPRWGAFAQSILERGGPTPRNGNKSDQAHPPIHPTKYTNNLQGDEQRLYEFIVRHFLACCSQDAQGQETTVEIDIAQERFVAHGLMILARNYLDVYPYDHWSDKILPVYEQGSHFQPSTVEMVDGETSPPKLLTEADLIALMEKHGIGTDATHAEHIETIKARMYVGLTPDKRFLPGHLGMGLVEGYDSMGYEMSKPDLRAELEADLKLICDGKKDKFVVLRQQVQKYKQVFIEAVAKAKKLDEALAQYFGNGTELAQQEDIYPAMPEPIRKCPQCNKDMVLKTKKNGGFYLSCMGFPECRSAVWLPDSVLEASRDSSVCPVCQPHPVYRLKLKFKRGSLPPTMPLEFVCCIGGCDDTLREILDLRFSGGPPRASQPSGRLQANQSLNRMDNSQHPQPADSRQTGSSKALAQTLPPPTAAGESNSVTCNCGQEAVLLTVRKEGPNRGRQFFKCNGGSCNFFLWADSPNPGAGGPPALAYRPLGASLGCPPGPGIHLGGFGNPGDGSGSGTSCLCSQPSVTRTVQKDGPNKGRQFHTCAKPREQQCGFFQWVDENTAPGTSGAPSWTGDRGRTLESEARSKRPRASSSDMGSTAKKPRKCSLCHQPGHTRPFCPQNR

[11] = target: RecQ-mediated genome instability protein 1 (UniProt Q9H9A7); assay: as above
Sequence of RecQ-mediated genome instability protein 1 (Q9H9A7 whole entry): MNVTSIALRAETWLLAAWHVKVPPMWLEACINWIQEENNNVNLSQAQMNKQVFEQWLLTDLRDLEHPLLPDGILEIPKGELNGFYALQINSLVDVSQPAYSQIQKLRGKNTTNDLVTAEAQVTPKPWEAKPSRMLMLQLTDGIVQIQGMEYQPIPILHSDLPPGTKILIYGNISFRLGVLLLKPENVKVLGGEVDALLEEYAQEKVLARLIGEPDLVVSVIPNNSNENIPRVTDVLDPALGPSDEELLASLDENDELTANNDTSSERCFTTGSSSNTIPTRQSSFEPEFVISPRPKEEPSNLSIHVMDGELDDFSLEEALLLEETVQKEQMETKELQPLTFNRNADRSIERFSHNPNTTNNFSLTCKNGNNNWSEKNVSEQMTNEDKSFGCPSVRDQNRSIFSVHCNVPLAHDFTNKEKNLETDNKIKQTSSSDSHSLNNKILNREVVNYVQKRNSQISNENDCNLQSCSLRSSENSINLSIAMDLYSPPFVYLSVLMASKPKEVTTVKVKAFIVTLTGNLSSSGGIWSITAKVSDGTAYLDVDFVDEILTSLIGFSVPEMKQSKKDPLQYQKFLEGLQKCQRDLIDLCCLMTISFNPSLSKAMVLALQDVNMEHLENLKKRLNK

[12] = target: Heat shock cognate 71 kDa protein (UniProt P11142); assay: other; cross-linking mass spectrometry; other
[13] = target: Stress-70 protein, mitochondrial (UniProt P38646); assay: cross-link between two proteins; cross-linking mass spectrometry; other
[14] = target: Heterogeneous nuclear ribonucleoprotein A0 (UniProt Q13151); assay: as above
Sequence of Heterogeneous nuclear ribonucleoprotein A0 (Q13151 whole entry): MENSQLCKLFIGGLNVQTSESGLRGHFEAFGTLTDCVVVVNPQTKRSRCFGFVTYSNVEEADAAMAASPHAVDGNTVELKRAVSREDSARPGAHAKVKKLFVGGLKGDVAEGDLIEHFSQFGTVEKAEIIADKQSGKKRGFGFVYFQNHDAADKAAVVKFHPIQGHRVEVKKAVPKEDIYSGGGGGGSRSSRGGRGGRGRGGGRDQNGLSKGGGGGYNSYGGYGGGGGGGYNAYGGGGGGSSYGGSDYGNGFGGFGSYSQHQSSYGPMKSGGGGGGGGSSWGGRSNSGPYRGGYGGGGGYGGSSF

[15] = target: Large ribosomal subunit protein uL1 (UniProt P62906); assay: cross-linking mass spectrometry; other
[16] = target: 60S ribosome subunit biogenesis protein NIP7 homolog (UniProt Q9Y221); assay: cross-link between two proteins; cross-linking mass spectrometry; other
Sequence of 60S ribosome subunit biogenesis protein NIP7 homolog (Q9Y221 whole entry): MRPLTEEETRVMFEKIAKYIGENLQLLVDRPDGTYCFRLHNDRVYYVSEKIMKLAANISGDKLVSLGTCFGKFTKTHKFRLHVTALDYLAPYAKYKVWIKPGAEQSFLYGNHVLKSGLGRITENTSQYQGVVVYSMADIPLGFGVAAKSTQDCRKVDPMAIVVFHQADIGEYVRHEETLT

Sequence of Transcription initiation factor TFIID subunit 10, Q12962 (Q12962 whole entry): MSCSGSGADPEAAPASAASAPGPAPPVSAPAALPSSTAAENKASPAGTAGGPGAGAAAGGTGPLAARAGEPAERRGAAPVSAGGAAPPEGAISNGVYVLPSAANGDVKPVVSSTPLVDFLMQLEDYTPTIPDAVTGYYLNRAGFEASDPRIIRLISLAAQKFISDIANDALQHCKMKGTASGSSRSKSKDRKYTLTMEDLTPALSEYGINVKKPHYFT
Sequence of Transcription initiation factor TFIID subunit 9 (Q16594 whole entry): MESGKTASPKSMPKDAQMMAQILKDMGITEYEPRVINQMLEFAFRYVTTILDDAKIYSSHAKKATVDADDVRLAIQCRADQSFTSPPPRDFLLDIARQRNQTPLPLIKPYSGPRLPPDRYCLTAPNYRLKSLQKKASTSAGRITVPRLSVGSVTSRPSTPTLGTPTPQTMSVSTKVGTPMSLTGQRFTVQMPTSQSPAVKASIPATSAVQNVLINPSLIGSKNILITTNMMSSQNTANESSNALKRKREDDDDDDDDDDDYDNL
Sequence of Endoplasmic reticulum chaperone BiP, P11021 (P11021 whole entry): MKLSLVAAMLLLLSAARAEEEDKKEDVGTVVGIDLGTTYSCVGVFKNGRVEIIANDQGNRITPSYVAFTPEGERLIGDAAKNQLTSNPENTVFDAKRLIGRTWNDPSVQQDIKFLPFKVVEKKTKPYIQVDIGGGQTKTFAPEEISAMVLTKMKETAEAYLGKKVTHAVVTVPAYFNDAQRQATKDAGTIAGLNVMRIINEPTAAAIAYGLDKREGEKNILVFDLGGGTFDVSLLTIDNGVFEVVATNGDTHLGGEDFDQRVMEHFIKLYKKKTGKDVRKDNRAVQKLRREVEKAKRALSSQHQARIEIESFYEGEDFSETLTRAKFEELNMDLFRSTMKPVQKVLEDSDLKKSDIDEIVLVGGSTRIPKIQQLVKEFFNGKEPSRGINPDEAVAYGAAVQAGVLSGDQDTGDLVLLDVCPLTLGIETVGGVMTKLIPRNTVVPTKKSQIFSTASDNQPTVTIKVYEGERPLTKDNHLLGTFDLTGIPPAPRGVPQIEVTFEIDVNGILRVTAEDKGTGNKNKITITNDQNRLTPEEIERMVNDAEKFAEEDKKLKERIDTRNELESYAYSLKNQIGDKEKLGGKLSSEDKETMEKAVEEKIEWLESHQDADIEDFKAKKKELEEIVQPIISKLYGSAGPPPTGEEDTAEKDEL
Sequence of Transcription initiation factor TFIID subunit 9B (Q9HBM6 whole entry): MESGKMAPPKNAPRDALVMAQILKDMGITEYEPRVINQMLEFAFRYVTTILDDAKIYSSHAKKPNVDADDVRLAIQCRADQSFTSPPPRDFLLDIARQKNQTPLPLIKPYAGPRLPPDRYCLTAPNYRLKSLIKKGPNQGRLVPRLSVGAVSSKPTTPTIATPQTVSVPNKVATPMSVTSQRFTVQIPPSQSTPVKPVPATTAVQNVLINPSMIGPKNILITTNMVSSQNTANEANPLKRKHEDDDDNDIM

Substance: Transcriptional adapter 3, O75528
- listed as a hit [1]: yes

Substance: Transcription initiation factor TFIID subunit 12, Q16514
- listed as a hit [2]: yes
- listed as a hit [3]: yes

Substance: Transcription initiation factor TFIID subunit 10, Q12962
- listed as a hit [4]: yes
- listed as a hit [5]: yes
- listed as a hit [2]: yes

Substance: Histone deacetylase complex subunit SAP30, O75446
- listed as a hit [6]: yes

Substance: THO complex subunit 7, Q6I9Y2
- listed as a hit (THO complex subunit 2): yes
- listed as a hit (THO complex subunit 1): yes

Substance: RNA-binding protein with serine-rich domain 1, Q15287
- listed as a hit (Pinin): yes

Substance: Pre-mRNA-processing factor 6, O94906
- listed as a hit [7]: yes

Substance: Pre-mRNA-splicing factor SPF27, O75934
- listed as a hit [8]: yes

Substance: Breast cancer metastasis-suppressor 1-like protein, Q5PSV4
- listed as a hit [9]: yes

Substance: RecQ-like DNA helicase BLM, P54132
- listed as a hit [10]: yes
- listed as a hit [11]: yes

Substance: Endoplasmic reticulum chaperone BiP, P11021
- listed as a hit [12]: yes
- listed as a hit [13]: yes

Substance: Heterogeneous nuclear ribonucleoprotein A1, P09651
- listed as a hit [14]: yes

Substance: 28S rRNA (cytosine(4447)-C(5))-methyltransferase, P46087
- listed as a hit [15]: yes
- listed as a hit [16]: yes

Substance: U4/U6.U5 tri-snRNP-associated protein 1, O43290
- listed as a hit [7]: yes

Substance: Heterogeneous nuclear ribonucleoproteins A2/B1, P22626
- listed as a hit [14]: yes
